The values below come from PubChem BioAssay (NCI).

About 79,000 compounds went through this panel and 15% of them were active in at least one assay; those are over-represented in the sample as a whole. Values without a mark were called inactive. Activity calls are given as the source filed them. No stated cut-off is given here; in the data, active means growth inhibition above about 70%; inactive means the rest.

A short description of experiment [1]: NCI Yeast Anticancer Drug Screen. Data for the rad50 strain (AID 155).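 Further: 0% = growth of vehicle-only cultures of the same strain.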 Conditions: S. cerevisiae rad50 strain growth inhibition, stronger effect = higher value. In outline:
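DNA repair mutant yeast, compound exposure, growth read-out; inhibition is taken relative to vehicle.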

The nature of experiment [2]: NCI Yeast Anticancer Drug Screen. Data for the mec2-1 strain (AID 157). To be noted: S. cerevisiae mec2-1 strain, stronger effect = higher value. An outline of the steps:
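Yeast mec2-1 mutant treated with compound. Readout: growth inhibition vs vehicle controls.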

Experiment [3] in a line: NCI Yeast Anticancer Drug Screen. Data for the sgs1 mgt1 strain (AID 161).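 Further: 0% = growth of cultures given vehicle only.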 Conditions: S. cerevisiae sgs1 mgt1 strain, stronger effect = higher value. An outline of the steps:
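Read-out: growth inhibition vs vehicle controls. Cells: mutant yeast strain deficient in DNA damage repair.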

Experiment [4] is described as follows: NCI Yeast Anticancer Drug Screen. Data for the cln2 rad14 strain (AID 165).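 Further: 0% = growth equal to vehicle treated cultures.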 Conditions: S. cerevisiae cln2 rad14 strain, stronger effect = higher value. An outline of the steps:
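cln2 rad14 yeast strain; compound exposure; growth inhibition read vs vehicle controls.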

The nature of experiment [5]: NCI Yeast Anticancer Drug Screen. Data for the bub3 strain (AID 167). Conditions: S. cerevisiae bub3 mutant strain, stronger effect = higher value. In outline:
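In this screen, a yeast mutant lacking normal mitotic checkpoint function is challenged with compound. Relative growth versus vehicle gives the inhibition value.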

Experiment [6] is described as follows: NCI Yeast Anticancer Drug Screen. Data for the mlh1 rad18 strain (AID 175). Conditions: S. cerevisiae mlh1 rad18 strain growth inhibition, stronger effect = higher value. An outline of the steps:
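Yeast w/ defined DNA-repair lesions; compound exposure; growth vs vehicle controls → % inhibition.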

Where [7] appears, read: at 5.0 µM (retest, dose inferred, filed as 0.5).
[8] abbreviates: at 50.0 µM (retest, dose inferred, filed as 5.0).

On to `N#C/C(=C\c1c(Cl)cccc1Cl)c1ccccc1`, for which the growth inhibition was 11% in experiment [1] (setting [7]); 37% in experiment [1] (setting [8]); 64.3% in experiment [1] (at 50.0 µM); -9% in experiment [2] (setting [7]); 13% in experiment [2] (setting [8]); 29.3% in experiment [2] (at 50.0 µM). Also, the growth inhibition is 12% in experiment [3] (setting [7]); 33% in experiment [3] (setting [8]); 42.5% in experiment [3] (at 50.0 µM); 8% in experiment [4] (setting [7]); 35% in experiment [4] (setting [8]); 23% in experiment [4] (at 50.0 µM). For the same compound, the growth inhibition in experiment [5] (setting [7]) is 21%; in experiment [5] (setting [8]), 62%; in experiment [5] (at 50.0 µM) it was 45.8%; in experiment [6] (setting [7]), -18%; in experiment [6] (setting [8]), 55%; in experiment [6] (at 50.0 µM), 70.7% (active).
In the case of `O=C(O)c1ccc(/C=C2\COc3ccccc3C2=O)cc1`, the growth inhibition is 5% in experiment [1] (setting [7]); 85% (active) in experiment [1] (setting [8]); 62.6% in experiment [1] (at 50.0 µM); 14% in experiment [2] (setting [7]); 92% (active) in experiment [2] (setting [8]); 67% in experiment [2] (at 50.0 µM). For the same compound, the growth inhibition in experiment [3] (setting [7]) is 13%; in experiment [3] (setting [8]), 96% (active); in experiment [3] (at 50.0 µM) it was 83.1% (active); in experiment [4] (setting [7]) it was 5%; in experiment [4] (setting [8]) it was 80% (active); in experiment [4] (at 50.0 µM), 52.8%. The growth inhibition was 24% in experiment [5] (setting [7]); 94% (active) in experiment [5] (setting [8]); 68.2% in experiment [5] (at 50.0 µM); 4% in experiment [6] (setting [7]); 91% (active) in experiment [6] (setting [8]); 84.5% (active) in experiment [6] (at 50.0 µM).
Turning to `c1ccc(-c2cnc3nc4ccccc4nc3n2)cc1`, the growth inhibition was -7% in experiment [1] (setting [7]); 89% (active) in experiment [1] (setting [8]); 94.9% (active) in experiment [1] (at 50.0 µM); 4% in experiment [2] (setting [7]); 76% (active) in experiment [2] (setting [8]); 50.6% in experiment [2] (at 50.0 µM). Besides, the growth inhibition is 12% in experiment [3] (setting [7]); 73% (active) in experiment [3] (setting [8]); 95.8% (active) in experiment [3] (at 50.0 µM); -11% in experiment [4] (setting [7]); 3% in experiment [4] (setting [8]); 36.5% in experiment [4] (at 50.0 µM). Further, the growth inhibition is 16% in experiment [5] (setting [7]); 77% (active) in experiment [5] (setting [8]); 92% (active) in experiment [5] (at 50.0 µM); 7% in experiment [6] (setting [7]); 93% (active) in experiment [6] (setting [8]); 89.5% (active) in experiment [6] (at 50.0 µM).
For the compound `CCOC(=O)C(C(=O)OCC)C(=O)c1ccccc1C(=O)c1ccccc1`, the growth inhibition in experiment [1] (setting [7]) is -12%; in experiment [1] (setting [8]) it was 44%; in experiment [1] (at 50.0 µM) it was 60.8%; in experiment [2] (setting [7]), -17%; in experiment [2] (setting [8]) it was 23%; in experiment [2] (at 50.0 µM) it was 34%. In addition, the growth inhibition in experiment [3] (setting [7]) was -9%; in experiment [3] (setting [8]) it was 55%; in experiment [3] (at 50.0 µM), 56.9%; in experiment [4] (setting [7]), -2%; in experiment [4] (setting [8]) it was 2%; in experiment [4] (at 50.0 µM) it was 14.8%. For the same compound, the growth inhibition was -3% in experiment [5] (setting [7]); 32% in experiment [5] (setting [8]); 51.5% in experiment [5] (at 50.0 µM); 1% in experiment [6] (setting [7]); 59% in experiment [6] (setting [8]); 80.6% (active) in experiment [6] (at 50.0 µM).
On to `CCN(CC)CCNc1c(C)ccc2cccnc12`, for which the growth inhibition in experiment [1] (setting [7]) is 0%; in experiment [1] (setting [8]), 7%; in experiment [1] (at 50.0 µM), 33.5%; in experiment [2] (setting [7]) it was -4%; in experiment [2] (setting [8]), -4%; in experiment [2] (at 50.0 µM) it was 35.9%. The growth inhibition in experiment [3] (setting [7]) was -2%; in experiment [3] (setting [8]) it was -2%; in experiment [3] (at 50.0 µM), 29.4%; in experiment [4] (setting [7]), -1%; in experiment [4] (setting [8]), -14%; in experiment [4] (at 50.0 µM), -29.2%. For the same compound, the growth inhibition in experiment [5] (setting [7]) was -1%; in experiment [5] (setting [8]), 2%; in experiment [5] (at 50.0 µM), 53.8%; in experiment [6] (setting [7]) it was 0%; in experiment [6] (setting [8]), 8%; in experiment [6] (at 50.0 µM), 51.5%.
For the compound `C#CC(C)(C)Nc1c2ccccc2nc2ccccc12`, the growth inhibition in experiment [1] (setting [7]) is 7%; in experiment [1] (setting [8]), 98% (active); in experiment [1] (at 50.0 µM), 98.2% (active); in experiment [2] (setting [7]), 2%; in experiment [2] (setting [8]), 97% (active); in experiment [2] (at 50.0 µM) it was 94.6% (active). Besides, the growth inhibition is -1% in experiment [3] (setting [7]); 98% (active) in experiment [3] (setting [8]); 98.8% (active) in experiment [3] (at 50.0 µM); 0% in experiment [4] (setting [7]); 94% (active) in experiment [4] (setting [8]); 93.7% (active) in experiment [4] (at 50.0 µM). Further, the growth inhibition was -2% in experiment [5] (setting [7]); 98% (active) in experiment [5] (setting [8]); 97.5% (active) in experiment [5] (at 50.0 µM); 11% in experiment [6] (setting [7]); 98% (active) in experiment [6] (setting [8]); 98.7% (active) in experiment [6] (at 50.0 µM).
For `CCCCC(=O)N/N=C/c1ccc([N+](=O)[O-])s1`, the growth inhibition is 9% in experiment [1] (setting [7]); 93% (active) in experiment [1] (setting [8]); 97% (active) in experiment [1] (at 50.0 µM); 7% in experiment [2] (setting [7]); 94% (active) in experiment [2] (setting [8]); 96% (active) in experiment [2] (at 50.0 µM). Also, the growth inhibition in experiment [3] (setting [7]) is 8%; in experiment [3] (setting [8]) it was 95% (active); in experiment [3] (at 50.0 µM), 94.5% (active); in experiment [4] (setting [7]), 1%; in experiment [4] (setting [8]), 38%; in experiment [4] (at 50.0 µM), 90.8% (active). The growth inhibition in experiment [5] (setting [7]) was -2%; in experiment [5] (setting [8]) it was 94% (active); in experiment [5] (at 50.0 µM), 95.7% (active); in experiment [6] (setting [7]), 7%; in experiment [6] (setting [8]) it was 97% (active); in experiment [6] (at 50.0 µM), 97% (active).
As to `CCCCCCCCCCCCCCCCNC(=S)N/C=C(/C#N)C(=O)OC`, the growth inhibition is 78% (active) in experiment [1] (setting [7]); 99% (active) in experiment [1] (setting [8]); 99% (active) in experiment [1] (at 50.0 µM); 89% (active) in experiment [2] (setting [7]); 99% (active) in experiment [2] (setting [8]); 99.2% (active) in experiment [2] (at 50.0 µM). The growth inhibition is 39% in experiment [3] (setting [7]); 99% (active) in experiment [3] (setting [8]); 99.2% (active) in experiment [3] (at 50.0 µM); 67% in experiment [4] (setting [7]); 98% (active) in experiment [4] (setting [8]); 98.8% (active) in experiment [4] (at 50.0 µM). Moreover, the growth inhibition in experiment [5] (setting [7]) is 99% (active); in experiment [5] (setting [8]) it was 99% (active); in experiment [5] (at 50.0 µM) it was 99.4% (active); in experiment [6] (setting [7]), 57%; in experiment [6] (setting [8]), 99% (active); in experiment [6] (at 50.0 µM), 99.2% (active).
On to `CN(C)CCC(/C=C/c1ccccc1)=N\Nc1ccc(Cl)c(Cl)c1`, for which the growth inhibition in experiment [1] (setting [7]) was 98% (active); in experiment [1] (setting [8]), 96% (active); in experiment [1] (at 50.0 µM) it was 99.7% (active); in experiment [2] (setting [7]), 99% (active); in experiment [2] (setting [8]), 98% (active); in experiment [2] (at 50.0 µM), 99.6% (active). Also, the growth inhibition was 99% (active) in experiment [3] (setting [7]); 98% (active) in experiment [3] (setting [8]); 99.5% (active) in experiment [3] (at 50.0 µM); 75% (active) in experiment [4] (setting [7]); 95% (active) in experiment [4] (setting [8]); 98% (active) in experiment [4] (at 50.0 µM). Besides, the growth inhibition in experiment [5] (setting [7]) was 95% (active); in experiment [5] (setting [8]) it was 97% (active); in experiment [5] (at 50.0 µM), 99.3% (active); in experiment [6] (setting [7]), 98% (active); in experiment [6] (setting [8]), 97% (active); in experiment [6] (at 50.0 µM), 99.5% (active).
As to `Cn1c2ccccc2c2c(C#N)c(C#N)c([N+](=O)[O-])cc21`, the growth inhibition in experiment [1] (setting [7]) is 30%; in experiment [1] (setting [8]), 98% (active); in experiment [1] (at 50.0 µM), 97.2% (active); in experiment [2] (setting [7]) it was 29%; in experiment [2] (setting [8]), 98% (active); in experiment [2] (at 50.0 µM), 78.5% (active). Moreover, the growth inhibition in experiment [3] (setting [7]) was 9%; in experiment [3] (setting [8]) it was 98% (active); in experiment [3] (at 50.0 µM), 75.2% (active); in experiment [4] (setting [7]), 9%; in experiment [4] (setting [8]) it was 97% (active); in experiment [4] (at 50.0 µM) it was 42%. Also, the growth inhibition in experiment [5] (setting [7]) is 27%; in experiment [5] (setting [8]) it was 98% (active); in experiment [5] (at 50.0 µM) it was 93.2% (active); in experiment [6] (setting [7]), 26%; in experiment [6] (setting [8]), 98% (active); in experiment [6] (at 50.0 µM) it was 76.8% (active).
